TEAD-YAP inh – TEAD-YAP interaction inhibition; HEK-TIYL cells, TEAD-Gal4/YAP UAS-luciferase luminescence; inhibition, % at 9.12 µM; 640,000 compounds, 1.4% hits; AID 1259422; in the data active = inhibition above about 32%
MITF inh – inhibitors of human MITF | AID 1259374 | inhibition, % at 2.6 µM | AlphaScreen MITF homodimerization, bead proximity signal | O75030 | 650,000 compounds, 0.91% hits; in the data active = inhibition above about 50%
FBW7 activator – activators of human E3 ligase FBW7; normalized activity (activation), % at 26.1 µM; AID 1259310; Q969H0; 650,000 compounds, 0.13% hits; AlphaScreen FBW7–phospho-cyclin E peptide binding, activator screen; in the data active = normalized activity above about 1.9%;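 also: purified mutant Fbw7 with reduced substrate affinity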
GPR151 activ – activators of human GPR151; Q8TDV0; PathHunter beta-arrestin GPR151 cells, luminescence; activation, % at 11.2 µM; 650,000 compounds, 1% hits; AID 1508602; in the data active = activation above about 4.9%
GPR151 confirm – human GPR151 activation, confirmation screen; 6,700 tested, under 10 active; AID 1508609; activation, % at 11.2 µM; GPR151 PathHunter beta-arrestin cells, luminescence, 90 min; % of EA-reagent control over plate median; shares compounds with GPR151 activ;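 active = mean percent activation across replicates above the confirmation screen cutoff of 4.91%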
GPR119 counter – counter-screen for GPR151 activators: effect on human GPR119. shares compounds with GPR151 activ. GPR119 PathHunter beta-arrestin cells, luminescence, 90 min; 0 = compound-well median, 100 = enzyme-acceptor control. activation, % at 11.2 µM. 6,700 compounds, 0.3% hits. AID 1508611;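 active = mean percent activation in the counterscreen above 29.09%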;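 also: counterscreen on off-target GPR119 to flag nonselective hits from the GPR151 activator screen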
Of the large screens only hits and unclear results are named; the others gave an inactive call (follow-up assays come after a bar, where shown); ! = a repeat was not active. Most compounds without a hit are left out; they make up all but 3.5% or so of the library.

Cc1cc(C)cc(NC(=O)c2ccc(Cl)c(Cl)c2)c1	GPR151 activ 5.4 | GPR151 confirm inactive | GPR119 counter inactive
Cc1cccc(C(=O)Nc2ncc(S(=O)(=O)c3ccc([N+](=O)[O-])cc3)s2)c1	GPR151 activ 4.9 | GPR151 confirm inactive | GPR119 counter inactive
Cc1ccc(C)c(N(C)S(=O)(=O)c2ccc3[nH]cc(C(=O)NC(C)C)c(=O)c3c2)c1	none
c1ccc2c(c1)ncn2CC1CCCCC1	none
COc1cc2sc(=NC(=O)c3cccs3)n(C)c2cc1OC	none
CCCCN(C)Cc1c(C(=O)N2CCN(C3CCCCC3)CC2)nc2ccccn12	GPR151 activ 7.3 | GPR151 confirm inactive | GPR119 counter inactive
CCOc1cc(/C=N/Nc2ccccn2)ccc1OCc1ccc(C(=O)OC)o1	GPR151 activ 5.4 | GPR151 confirm inactive | GPR119 counter inactive
O=C(COc1ccccc1)N1CCN(c2ccc(Nc3ccccn3)nn2)CC1	none
COc1cc(NC(=O)c2cnc(-c3csc4ccccc34)s2)cc(OC)c1OC	GPR151 activ 5.1 | GPR151 confirm inactive | GPR119 counter inactive
CC(=O)c1cccc(-c2ccc(Nc3cccc(N(C)C)c3)nc2)c1	none
O=C(c1cc2ccccc2oc1=O)N1CCN(c2ccccc2)CC1	GPR151 activ 6.3 | GPR151 confirm inactive | GPR119 counter inactive
COc1cc(/C=C2/N=C(c3ccccc3)NC2=O)cc(OC)c1OC	GPR151 activ 5.4 | GPR151 confirm inactive | GPR119 counter inactive
COC(=O)C1CCN(C(c2cccc(F)c2)c2sc3nc(C)nn3c2O)CC1 (centres undefined)	none
O=C(Oc1ccc(OC(=O)c2ccccc2)cc1)c1ccccc1	none
O=C(c1cc(-c2cccc(Cl)c2)nc2ccccc12)N1CCOCC1	GPR151 activ 10.7 | GPR151 confirm inactive | GPR119 counter inactive
O=C(CSc1nccn1Cc1ccc(F)cc1)Nc1nccs1	GPR151 activ 7.0 | GPR151 confirm inactive | GPR119 counter inactive
O=C(NCCCNC(=O)C12CC3CC(CC(C3)C1)C2)C12CC3CC(CC(C3)C1)C2	none
O=C(Nc1cccc(Cl)c1)c1cccc(S(=O)(=O)N2CCCCCC2)c1	none
COc1ccc(-c2cc(-c3cc(OC)ccc3O)[nH]n2)cc1	none
Cc1cc(C(=O)N/N=C/c2c(O)ccc3cc([N+](=O)[O-])ccc23)n[nH]1	none
CCOC(=O)c1ccc2nc(NC(=O)c3ccc(NC(=O)c4cc5nc(-c6cccs6)cc(C(F)(F)F)n5n4)cc3)sc2c1	none
COc1ccc(N2CCN(S(=O)(=O)Cc3ccccc3)CC2)cc1	GPR151 activ 6.8 | GPR151 confirm inactive | GPR119 counter inactive
O=S(=O)(NC1CCN(Cc2ccccc2)CC1)c1ccc(F)c(F)c1	GPR151 activ 7.1 | GPR151 confirm inactive | GPR119 counter inactive
O=C(Nc1nnc(C2CCCCC2)s1)C1CC1	none
O=C(CSc1ccsc1[N+](=O)[O-])N1CCN(c2ncccn2)CC1	none
COc1ccc(-c2noc(CNC(=O)C(Cl)(Cl)Cl)n2)cc1	GPR151 activ 8.0 | GPR151 confirm inactive | GPR119 counter inactive
CCOC(=O)C1=C(C)OC(N)=C(C#N)C1c1cc(OC)ccc1OC (centres undefined)	none
O=C(COc1ccc(Cl)cc1)NCCCS(=O)(=O)N1CCN(c2ncccn2)CC1	GPR151 activ 7.5 | GPR151 confirm inactive | GPR119 counter inactive
COc1ccc(C2=N/C(=C/c3cccc(Cl)c3Cl)C(=O)O2)cc1OC	none
Cc1cc(=O)oc2cc(OCc3ccc(C(=O)O)o3)ccc12	none
C(=N\n1cnnc1)/c1ccc2c(c1)OCCO2	GPR151 activ 12 | GPR151 confirm inactive | GPR119 counter inactive
C/C(=N/NC(=O)COc1cccc(Cl)c1)c1cccc([N+](=O)[O-])c1	GPR151 activ 6.6 | GPR151 confirm inactive | GPR119 counter inactive
Cc1nc2cc(C(=O)OCC(=O)Nc3ccc(C#N)cc3)ccc2n1-c1ccccc1	none
O=C1CCC(CCC(=O)N2Cc3ccccc3OC(c3ccccc3)C2)=NN1 (centres undefined)	GPR151 activ 9.9 | GPR151 confirm inactive | GPR119 counter inactive
CC1=C(C(=O)OCc2ccc3c(c2)OCO3)C(c2cccc(Cl)c2)NC(=O)N1 (centres undefined)	GPR151 activ 6.6 | GPR151 confirm inactive | GPR119 counter inactive
